Measured values taken from PubChem BioAssay.
Active and inactive are the calls of the source. Unless noted, no stated cut-off is given here; in the data, active means inhibition above about 30%; inactive means the rest.

Legend:
[1] = molecular target: Nuclear receptor coactivator 3 (Homo sapiens) (UniProt Q9Y6Q9); test: SRC3 coactivator transcriptional activity inhibitors, confirmation, cell-based, luminescence, quadruplicate (AID 588792;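 active means mean inhibition over 43.08%, the solvent-only control mean plus 3 SD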;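 further: 0% = DMSO treated cells and 100% = gossypol at 36 µM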); conditions: HEK293 GAL4-SRC3 luciferase reporter, at 3.6 µM, stronger effect = higher value
[2] = system: transactivating tegument protein VP16 (Human herpesvirus 1), Gal4-VP16 luciferase reporter; test: VP16 transactivation inhibitors, counter-screen for SRC3 inhibitor project, cell-based, luminescence, high throughput (AID 588794); conditions: mammalian cells, VP16-driven luciferase reporter luminescence; at 3.6 µM; stronger effect = higher value
[3] = molecular target: Nuclear receptor coactivator 1 (Homo sapiens) (UniProt Q15788); test: SRC1 coactivator transcriptional activity inhibitors, confirmation, cell-based, luminescence, quadruplicate (AID 588820;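 active means mean inhibition above 46.68%, the untreated control wells mean plus 3 SD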;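 further: 0% = DMSO wells and 100% = gossypol 36 µM treated wells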); conditions: HEK293 GAL4-SRC1 luciferase reporter, at 3.6 µM, stronger effect = higher value
[4] = VP16 transactivation inhibitors, counter-screen for SRC1 inhibitor project, cell-based, luminescence, high throughput (AID 588824; in the data active means inhibition above about 25%); conditions: cell-based VP16 transactivation luciferase luminescence; at 3.6 µM; stronger effect = higher value
[5] = molecular target: Nuclear receptor subfamily 5 group A member 2 (Homo sapiens) (UniProt O00482); test: LRH-1 (NR5A2) inverse agonists, retest, confirmation, cell-based, luminescence (AID 651613; in the data active means inhibition above about 42%;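 further: HEK293T cells co-transfected with LRH-1 and StAR promoter luciferase reporter; 0% = vehicle wells and 100% = parental cells lacking receptor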); conditions: cell-based LRH-1 luciferase reporter, inverse agonism; at 3.6 µM; stronger effect = higher value
[6] = molecular target: Steroidogenic factor 1 (Homo sapiens) (UniProt Q13285); test: SF1 (NR5A1) inverse agonists, counter-screen for LRH-1 inverse agonist project, cell-based, luminescence, high throughput (AID 651614; in the data active means inhibition above about 44%;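 further: cells cotransfected with StAR promoter reporter and SF1 expression vector; 0% = vehicle on cells with receptor and 100% = vehicle on cells lacking receptor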); conditions: cell-based SF1 luciferase reporter, at 3.6 µM, stronger effect = higher value
[7] = VP16 transactivation reporter inhibitors, counter-screen for LRH-1 inverse agonist project, cell-based, luminescence, high throughput (AID 651615; in the data active means inhibition above about 33%); conditions: Gal4-VP16 luciferase reporter cells, at 3.6 µM, stronger effect = higher value
[8] = system: transactivating tegument protein VP16 (Human herpesvirus 1); test: VP16 transactivation reporter inhibitors, counter-screen for SRC2 inhibitor project, cell-based, luminescence, single concentration (AID 652007; in the data active means inhibition above about 36%); conditions: cell-based VP16 transactivation luciferase reporter, at 8.9 µM, stronger effect = higher value
[9] = molecular target: Nuclear receptor coactivator 2 (Homo sapiens) (UniProt Q15596); test: SRC2 coactivator transcriptional activity inhibitors, confirmation, cell-based, luminescence, HEK293, triplicate (AID 652008;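 active means mean inhibition above 46.5%, the solvent-only control mean plus 3 SD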;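 further: 0% = DMSO-treated cells and 100% = Gossypol at 36 µM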); conditions: HEK293 GAL4-SRC2 luciferase reporter, at 8.9 µM, stronger effect = higher value
[10] = StAR promoter reporter inhibitors, counter-screen for LRH-1 inverse agonist project, cell-based, luminescence, high throughput (AID 651611; in the data active means inhibition above about 28%); conditions: StAR promoter luciferase reporter counterscreen, at 3.6 µM, stronger effect = higher value

Measured: inhibition

Chain of Steroidogenic factor 1 (Homo sapiens) (Q13285 whole entry, looked up, the tested form may be a part): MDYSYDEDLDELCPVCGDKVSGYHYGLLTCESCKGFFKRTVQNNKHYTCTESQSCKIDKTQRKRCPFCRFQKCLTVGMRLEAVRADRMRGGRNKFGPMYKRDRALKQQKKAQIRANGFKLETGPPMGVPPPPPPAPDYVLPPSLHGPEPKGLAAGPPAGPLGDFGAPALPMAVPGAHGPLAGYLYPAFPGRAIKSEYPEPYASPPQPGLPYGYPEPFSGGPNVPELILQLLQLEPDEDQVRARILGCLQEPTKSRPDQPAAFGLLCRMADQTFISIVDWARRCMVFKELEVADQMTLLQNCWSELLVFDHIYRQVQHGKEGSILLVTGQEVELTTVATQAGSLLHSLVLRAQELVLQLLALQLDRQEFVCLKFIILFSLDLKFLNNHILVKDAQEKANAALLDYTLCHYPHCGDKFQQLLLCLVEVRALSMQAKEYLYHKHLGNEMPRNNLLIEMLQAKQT
Chain of Nuclear receptor coactivator 1 (Homo sapiens) (Q15788 whole entry, looked up, the tested form may be a part): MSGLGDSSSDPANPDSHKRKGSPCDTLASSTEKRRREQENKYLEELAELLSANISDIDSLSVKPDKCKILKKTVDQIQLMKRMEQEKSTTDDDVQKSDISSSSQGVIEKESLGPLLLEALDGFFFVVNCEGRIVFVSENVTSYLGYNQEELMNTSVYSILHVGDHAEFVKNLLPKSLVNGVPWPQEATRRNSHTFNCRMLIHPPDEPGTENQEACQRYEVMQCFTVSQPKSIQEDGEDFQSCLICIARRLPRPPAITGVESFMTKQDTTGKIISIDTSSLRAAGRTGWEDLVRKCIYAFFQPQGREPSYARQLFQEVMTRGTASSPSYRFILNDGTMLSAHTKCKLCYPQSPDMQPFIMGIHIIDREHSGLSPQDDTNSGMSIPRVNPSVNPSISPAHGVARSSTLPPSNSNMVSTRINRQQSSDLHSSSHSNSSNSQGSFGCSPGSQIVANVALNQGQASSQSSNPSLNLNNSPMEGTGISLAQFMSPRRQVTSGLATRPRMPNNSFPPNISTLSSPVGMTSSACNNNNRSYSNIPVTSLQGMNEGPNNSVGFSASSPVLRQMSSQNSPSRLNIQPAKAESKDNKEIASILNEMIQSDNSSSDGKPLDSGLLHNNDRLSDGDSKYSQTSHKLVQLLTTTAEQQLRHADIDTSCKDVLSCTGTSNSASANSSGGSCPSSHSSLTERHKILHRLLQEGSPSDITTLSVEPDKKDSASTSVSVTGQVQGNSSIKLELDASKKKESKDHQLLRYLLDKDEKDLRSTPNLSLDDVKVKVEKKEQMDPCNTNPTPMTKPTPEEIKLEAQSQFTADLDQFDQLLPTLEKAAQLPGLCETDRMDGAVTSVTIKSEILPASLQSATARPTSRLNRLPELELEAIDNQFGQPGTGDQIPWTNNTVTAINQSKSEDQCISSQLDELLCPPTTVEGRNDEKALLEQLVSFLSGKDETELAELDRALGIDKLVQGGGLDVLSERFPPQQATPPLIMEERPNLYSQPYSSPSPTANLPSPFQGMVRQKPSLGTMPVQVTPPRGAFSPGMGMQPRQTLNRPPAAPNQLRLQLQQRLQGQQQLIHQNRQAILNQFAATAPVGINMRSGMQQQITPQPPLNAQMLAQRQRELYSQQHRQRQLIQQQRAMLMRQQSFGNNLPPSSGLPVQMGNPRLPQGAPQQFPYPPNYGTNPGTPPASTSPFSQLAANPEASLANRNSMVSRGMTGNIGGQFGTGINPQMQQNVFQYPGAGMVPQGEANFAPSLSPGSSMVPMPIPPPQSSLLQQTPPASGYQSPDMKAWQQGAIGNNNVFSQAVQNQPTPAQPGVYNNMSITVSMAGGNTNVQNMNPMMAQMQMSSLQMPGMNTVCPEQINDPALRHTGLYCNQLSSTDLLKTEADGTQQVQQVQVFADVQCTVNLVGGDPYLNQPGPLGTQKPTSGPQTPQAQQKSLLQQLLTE
Chain of Nuclear receptor subfamily 5 group A member 2 (Homo sapiens) (O00482 whole entry, looked up): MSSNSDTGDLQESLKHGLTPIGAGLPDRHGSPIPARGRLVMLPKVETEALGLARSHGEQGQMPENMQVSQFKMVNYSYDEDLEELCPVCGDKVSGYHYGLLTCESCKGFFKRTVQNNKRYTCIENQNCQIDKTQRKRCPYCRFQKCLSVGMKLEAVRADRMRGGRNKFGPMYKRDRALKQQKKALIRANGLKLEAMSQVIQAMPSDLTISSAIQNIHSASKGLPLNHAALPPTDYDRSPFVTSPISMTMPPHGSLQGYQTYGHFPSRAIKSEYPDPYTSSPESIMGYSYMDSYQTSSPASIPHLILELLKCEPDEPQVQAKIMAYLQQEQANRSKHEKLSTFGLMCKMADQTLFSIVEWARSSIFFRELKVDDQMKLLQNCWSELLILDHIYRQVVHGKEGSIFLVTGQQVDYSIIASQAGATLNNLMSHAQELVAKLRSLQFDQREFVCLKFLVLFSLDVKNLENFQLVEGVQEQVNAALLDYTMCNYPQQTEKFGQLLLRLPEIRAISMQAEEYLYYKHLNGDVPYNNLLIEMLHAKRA
Chain of Nuclear receptor coactivator 3 (Homo sapiens) (Q9Y6Q9 whole entry, looked up, the tested form may be a part): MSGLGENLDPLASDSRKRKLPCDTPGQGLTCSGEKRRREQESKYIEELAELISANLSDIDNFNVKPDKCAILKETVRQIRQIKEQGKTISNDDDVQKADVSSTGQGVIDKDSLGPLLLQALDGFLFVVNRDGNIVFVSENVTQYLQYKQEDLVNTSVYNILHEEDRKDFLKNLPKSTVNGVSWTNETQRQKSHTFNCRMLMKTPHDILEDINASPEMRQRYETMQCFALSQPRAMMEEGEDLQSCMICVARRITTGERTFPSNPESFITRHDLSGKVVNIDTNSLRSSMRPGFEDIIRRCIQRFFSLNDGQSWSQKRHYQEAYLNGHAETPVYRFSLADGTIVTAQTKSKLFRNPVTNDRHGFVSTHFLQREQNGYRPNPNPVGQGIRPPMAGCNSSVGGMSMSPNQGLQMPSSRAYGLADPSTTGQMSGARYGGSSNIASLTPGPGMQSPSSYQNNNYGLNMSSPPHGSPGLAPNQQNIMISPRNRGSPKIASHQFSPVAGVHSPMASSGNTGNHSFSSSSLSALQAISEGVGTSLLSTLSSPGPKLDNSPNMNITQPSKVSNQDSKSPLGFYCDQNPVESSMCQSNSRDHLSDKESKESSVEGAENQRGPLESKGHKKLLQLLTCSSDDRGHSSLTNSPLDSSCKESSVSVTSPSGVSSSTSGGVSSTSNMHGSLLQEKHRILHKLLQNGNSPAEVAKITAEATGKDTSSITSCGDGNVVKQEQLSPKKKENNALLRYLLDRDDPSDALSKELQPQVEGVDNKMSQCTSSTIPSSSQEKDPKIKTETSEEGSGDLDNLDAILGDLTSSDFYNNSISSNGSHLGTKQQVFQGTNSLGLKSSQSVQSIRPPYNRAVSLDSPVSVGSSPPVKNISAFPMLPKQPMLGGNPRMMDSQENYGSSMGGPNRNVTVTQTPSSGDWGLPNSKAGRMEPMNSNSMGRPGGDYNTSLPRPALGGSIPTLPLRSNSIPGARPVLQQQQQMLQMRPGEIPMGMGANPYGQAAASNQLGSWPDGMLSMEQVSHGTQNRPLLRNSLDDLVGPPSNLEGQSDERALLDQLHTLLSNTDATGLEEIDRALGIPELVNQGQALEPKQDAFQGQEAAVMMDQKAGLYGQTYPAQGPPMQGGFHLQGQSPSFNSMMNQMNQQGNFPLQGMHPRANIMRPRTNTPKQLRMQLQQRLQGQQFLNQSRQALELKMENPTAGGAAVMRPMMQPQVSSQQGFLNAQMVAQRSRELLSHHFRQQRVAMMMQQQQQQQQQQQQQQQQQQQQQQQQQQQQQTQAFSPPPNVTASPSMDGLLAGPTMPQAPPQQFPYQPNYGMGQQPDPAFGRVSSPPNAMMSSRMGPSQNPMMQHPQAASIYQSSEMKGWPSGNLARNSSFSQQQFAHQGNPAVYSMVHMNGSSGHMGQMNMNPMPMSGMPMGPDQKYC

CC1OC(OC2CC(O)C3(CO)C4C(O)CC5(C)C(C6=CC(=O)OC6)CCC5(O)C4CCC3(O)C2)C(O)C(O)C1O (stereo not given)
active: [1] 97.2% | [2] 89.1% | [3] 80.3% | [4] 87.2% | [5] 109% | [6] 96% | [7] 93.5% | [8] 70.9% | [9] 54%

C[C@]12CC[C@H](O)C[C@H]1CC[C@@H]1[C@@H]2CC[C@]2(C)[C@@H](C3=CC(=O)OC3)CC[C@]12O
active: [1] 95.3% | [2] 82.7% | [3] 58.7% | [4] 80.1% | [10] 95.7% | [5] 110% | [6] 97.4% | [7] 87% | [8] 56%
inactive: [9] 30.2%

C[C@]12CC[C@H]3[C@@H](CC[C@]4(O)C[C@@H](O)CC[C@]34C=O)[C@@]1(O)CC[C@@H]2C1=CC(=O)OC1
active: [1] 92.8% | [2] 81.1% | [3] 46.8% | [4] 79.7% | [5] 110% | [6] 98.7%

C=C1C(=O)O[C@@H]2C[C@@H](C)[C@@H]3C=CC(=O)[C@@]3(C)[C@@H](O)[C@H]12
active: [2] 92.5% | [4] 91.7% | [8] 96% | [9] 93.7%
inactive: [1] 42.1%

CC1=CC2OC3CC4OC(=O)C=CC=CC(C(C)O)OCC(O)C(C)CC(=O)OCC2(CC1O)C4(C)C31CO1 (stereo not given)
active: [1] 98.7% | [2] 98.2% | [3] 97.4% | [4] 97.9% | [10] 96.3% | [5] 108% | [6] 96% | [7] 97.5% | [8] 79.8% | [9] 70.1%
